This is part of a sample that, as a whole, favours compounds with a hit. Of some 83,000 tested, about 20% had one in any assay.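 The test compound was applied at a single concentration to cells in 96-well plates for 48 hours, and percent growth was recorded.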 A number with no mark means an inactive call. Activity calls are given as the source filed them. Rule for the calls: active = growth percent below 10; inactive = the rest.
Assays:
Assay in all cases: NCI-60 one-dose screen, 48 h (100 = growth as untreated, 0 = no growth, -100 = all killed)
Conditions in all cases: 10 µM unless noted
[1] = test system: NCI-H23 lung
[2] = test system: NCI-H226 lung
[3] = test system: NCI-H322M lung
[4] = test system: HOP-62 NSCLC
[5] = test system: NCI-H460 lung
[6] = test system: HOP-92 NSCLC
[7] = test system: NCI-H522 lung
[8] = test system: A549/ATCC NSCLC
[9] = test system: 786-0 renal
[10] = test system: COLO 205 colon
[11] = test system: DU-145 prostate
[12] = test system: K-562 leukemia
[13] = test system: MALME-3M melanoma
[14] = test system: MDA-MB-231 breast
[15] = test system: RXF 393 renal
[16] = test system: SF-268 CNS
[17] = test system: SF-295 CNS
[18] = test system: SF-539 CNS
[19] = test system: UACC-257 melanoma
[20] = test system: M14 melanoma

Row | Structure (SMILES) | growth [1] [%] | growth [2] [%] | growth [3] [%] | growth [4] [%] | growth [5] | growth [6] | growth [7] | growth [8] [%] | growth [9] | growth [10] | growth [11] | growth [12] | growth [13] | growth [14] | growth [15] [%] | growth [16] [%] | growth [17] [%] | growth [18] | growth [19] [%] | growth [20]
1 | N#C/C(=C\c1ccc(-c2cc(C(F)(F)F)ccc2Cl)o1)c1nc(-c2ccco2)cs1 | 93.7 | 96.2 | 103 | 96.1 | 102% | 101% | 85.3% | 108 | 104% | 119% | 108% | 89.3% | 106% | 93.1% | 112 | 99.7 | 101 | 99.3% | 112 | 99.4%
2 | CC(O)CN1CC(O)=C(c2nc3ccccc3s2)C1=N (stereo not given) | 83 | 103 | 111 | 95.2 | 113% | 88.1% | 99.9% | 116 | 100% | 108% | 115% | 105% | 97.6% | 108% | 113 | 108 | 129 | 104% | 119 | 114%
3 | Cc1ccc(OC(=O)c2ccc(Cl)cc2)cc1 | 99.2 | 97.3 | 98.2 | 84.5 | 111% | 100% | 76.1% | 98.4 | 90.2% | 112% | 112% | 96.6% | 101% | 81.7% | 109 | 45.2 | 93.3 | 95% | 102 | 102%
4 | O=C1/C(=C(/c2ccccc2)N2CCOCC2)Cc2ccccc21 | 54.1 | 58.8 | 98.3 | 81.8 | 81% | 8.98% (active) | -63.6% (active) | 77.2 | 7.77% (active) | -48.4% (active) | -42.4% (active) | 35.2% | 9.61% (active) | 8.95% (active) | 42 | 11.3 | 75.8 | -45.6% (active) | 65.4 | -34.7% (active)
5 | Cc1nc2ccccc2n1C(=O)C[C@@H]1NC(=S)NC1=O | 95.5 | 92.4 | 96 | 93.2 | 104% | 123% | 96.8% | 93.1 | 101% | 98.9% | 109% | 107% | 83.8% | 95.8% | 108 | 95.1 | 98.4 | 98.6% | 86.9 | 89.3%
6 | Cc1cc(C)c2nc3nc(C)cc(C)c3c(N)c2c1 | 47.6 | 23.2 | 40.9 | 33.8 | -2.37% (active) | -1.87% (active) | 39% | 19.9 | 28.4% | 16.2% | 15.5% | 10% (active) | 24% | 30.2% | 42.5 | 19.7 | 29.6 | 14.1% | 40.2 | 34.1%
7 | O=C1NC(=O)C(c2ccc(Cl)cc2Cl)N1 (stereo not given) | 100 | 103 | 100 | 111 | 95.2% | 107% | 93.8% | 101 | 110% | 125% | 112% | 102% | 106% | 101% | 117 | 106 | 110 | 115% | 112 | 106%
8 | COc1ccc(/C=C2\Oc3cc(OCCCCN4CCCC4)ccc3C2=O)cc1 | 83.3 | 94.5 | 98.6 | 91.7 | 1.37% (active) | 73.7% | 91.9% | 79.3 | 85.2% | 86.4% | 95% | -40.3% (active) | 110% | 91.3% | 74.5 | 87.9 | 83.5 | 42.4% | 96.9 | 86.2%

Reference: PubChem BioAssay (NCI)
